Data on nine molecules can be found in PubChem BioAssay (NCI).

The panel holds about 83,000 compounds, 20% with a hit somewhere; the sample as a whole holds those more often.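 Single-concentration screen, 48 h exposure, 96-well plates. Endpoint: percent growth. Below 10 = active.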 Unmarked numbers belong to inactive results. Activity calls are given as the source filed them.

Among the test systems are DU-145 prostate; K-562 leukemia; MALME-3M melanoma; MDA-MB-231 breast; RXF 393 renal; SF-268 CNS; SF-539 CNS; UACC-257 melanoma; M14 melanoma; HCT-15 colon; HT29 colon; SNB-19 CNS; U251 CNS; PC-3 prostate; SK-MEL-5 melanoma; UACC-62 melanoma; LOX IMVI melanoma; SK-MEL-28 melanoma; SNB-75 CNS.
What all share (test): NCI-60 one-dose screen, 48 h (100 = growth as untreated, 0 = no growth, -100 = all killed)
What all share (conditions): 10 µM unless noted

`CC(CN1CCN(CCOCCO)CC1)CN1c2ccccc2Sc2ccc(Cl)cc21` (stereo unspecified): the growth in the experiment with DU-145 prostate was 70.3%; with K-562 leukemia it was 6.64% (active); in the experiment on MALME-3M melanoma it was 45.1%; in the experiment on MDA-MB-231 breast, 29.9%; with RXF 393 renal, 56.8%; with SF-268 CNS it was 63.8%. The growth with SF-539 CNS was 79.2%; in the experiment on UACC-257 melanoma, -3.9% (active); in the experiment with M14 melanoma, 5.98% (active); in the experiment with HCT-15 colon, 32.7%; in the experiment on HT29 colon, -30.1% (active); with SNB-19 CNS, 100%. Besides, the growth in the experiment on U251 CNS is 58.6%; in the experiment with PC-3 prostate, 43.9%; in the experiment on SK-MEL-5 melanoma, 16.1%; in the experiment with UACC-62 melanoma it was -42.8% (active); with LOX IMVI melanoma it was 20.5%; in the experiment with SK-MEL-28 melanoma it was 49%.

Take `c1ccc(C(Nc2ccccn2)(c2ccccc2)c2ccccc2)cc1`: the growth with DU-145 prostate is 85.6%; in the experiment with K-562 leukemia, 56%; in the experiment with MALME-3M melanoma, 109%; with MDA-MB-231 breast it was 66.8%; with RXF 393 renal, 82.9%; in the experiment with SF-268 CNS, 99.5%. For the same molecule, the growth in the experiment on SF-539 CNS is 86.4%; in the experiment on UACC-257 melanoma, 97.4%; with M14 melanoma it was 87.9%; with HCT-15 colon, 74.1%; in the experiment with HT29 colon, 69.9%; in the experiment on SNB-19 CNS, 77.5%. In addition, the growth was 84.3% in the experiment with U251 CNS; 39.1% in the experiment on PC-3 prostate; 70.3% with SK-MEL-5 melanoma; 59.3% with UACC-62 melanoma; 100% in the experiment on LOX IMVI melanoma; 98.5% in the experiment on SK-MEL-28 melanoma.

Take `O=C(NO)c1ccc(NCc2csc3ccccc23)cc1`: the growth is 54.3% with DU-145 prostate; 62% in the experiment with K-562 leukemia; 60.8% in the experiment with MALME-3M melanoma; 60.9% with MDA-MB-231 breast; 71.2% with RXF 393 renal; 68.8% in the experiment on SF-268 CNS. Further, the growth with SF-539 CNS is 70.3%; in the experiment with UACC-257 melanoma, 70.2%; with M14 melanoma, 59.4%; in the experiment with HCT-15 colon it was 39%; with HT29 colon, 79.2%; with SNB-75 CNS, 56%. The growth is 57.4% in the experiment with U251 CNS; 74.4% with SK-MEL-5 melanoma; 57.8% with UACC-62 melanoma; 71.6% in the experiment with LOX IMVI melanoma; 91.2% in the experiment with SK-MEL-28 melanoma.

Take `O=[N+]([O-])c1cccc(N=C(Nc2cccc([N+](=O)[O-])c2)c2ccccc2)c1`: the growth is 98.2% in the experiment on DU-145 prostate; 45% in the experiment with K-562 leukemia; 79.7% in the experiment on MALME-3M melanoma; 83.9% in the experiment on MDA-MB-231 breast; 82% in the experiment with RXF 393 renal; 96.6% in the experiment with SF-268 CNS. The growth is 87.1% in the experiment with SF-539 CNS; 92.4% in the experiment with UACC-257 melanoma; 85.7% with M14 melanoma; 68.3% in the experiment on HCT-15 colon; 47.5% in the experiment with HT29 colon; 84.2% with SNB-75 CNS. For the same molecule, the growth was 82.6% with U251 CNS; 51.6% with PC-3 prostate; 70.5% with SK-MEL-5 melanoma; 70% in the experiment on UACC-62 melanoma; 97% in the experiment on LOX IMVI melanoma; 96.3% with SK-MEL-28 melanoma.

Regarding `Nc1ccc(C(OC(=O)c2cc3ccccc3c(Cc3c(O)c(C(=O)OC(c4ccc(N)cc4)(c4ccc(N)cc4)c4ccc(N)cc4)cc4ccccc34)c2O)(c2ccc(N)cc2)c2ccc(N)cc2)cc1`, the growth was 21.9% in the experiment with DU-145 prostate; 7.72% (active) in the experiment with K-562 leukemia; 5.78% (active) with MALME-3M melanoma; -9.83% (active) in the experiment on MDA-MB-231 breast; 28% in the experiment on RXF 393 renal; 24.6% in the experiment with SF-268 CNS. The growth in the experiment with SF-539 CNS is 10.3%; in the experiment on UACC-257 melanoma, 6.17% (active); with M14 melanoma it was 14.9%; in the experiment on HCT-15 colon it was 49.6%; in the experiment on SNB-75 CNS it was 8.57% (active); with SNB-19 CNS, 19%. Further, the growth in the experiment with U251 CNS is 11.2%; with PC-3 prostate, -3.26% (active); in the experiment with SK-MEL-5 melanoma, -47.1% (active); with UACC-62 melanoma, 10.7%; in the experiment on LOX IMVI melanoma, 24%; with SK-MEL-28 melanoma, 33.9%.

Regarding `C/C(=N\OC(=O)Nc1cccc(Cl)c1)c1ccccc1`, the growth with DU-145 prostate is 102%; in the experiment with K-562 leukemia, 90.1%; in the experiment on MALME-3M melanoma, 98.2%; with MDA-MB-231 breast, 103%; in the experiment on RXF 393 renal, 87.5%; in the experiment with SF-268 CNS it was 113%. Moreover, the growth was 104% in the experiment on SF-539 CNS; 104% in the experiment on UACC-257 melanoma; 108% with M14 melanoma; 94.2% in the experiment on HCT-15 colon; 80.4% in the experiment with SNB-75 CNS; 106% in the experiment with SNB-19 CNS. Moreover, the growth in the experiment on U251 CNS was 93.5%; in the experiment with PC-3 prostate, 94%; in the experiment on SK-MEL-5 melanoma, 94.8%; in the experiment on UACC-62 melanoma, 93.7%; in the experiment with LOX IMVI melanoma it was 110%; in the experiment on SK-MEL-28 melanoma, 95.2%.

Regarding `Cc1ccc(-c2cnc3sc4ccc(Cl)cc4n23)cc1`, the growth was 101% in the experiment on DU-145 prostate; 110% in the experiment with K-562 leukemia; 110% in the experiment with MALME-3M melanoma; 85% with MDA-MB-231 breast; 104% with RXF 393 renal; 98.5% in the experiment on SF-268 CNS. In addition, the growth with SF-539 CNS was 94.4%; in the experiment with UACC-257 melanoma, 112%; in the experiment on M14 melanoma, 100%; in the experiment on HCT-15 colon, 100%; in the experiment with SNB-75 CNS it was 93.9%; in the experiment on SNB-19 CNS it was 96.4%. For the same molecule, the growth with U251 CNS is 105%; in the experiment with PC-3 prostate, 82.6%; in the experiment with SK-MEL-5 melanoma it was 95.6%; with UACC-62 melanoma it was 87.9%; with LOX IMVI melanoma it was 94.2%; in the experiment on SK-MEL-28 melanoma, 109%.

`CC1=C(C(=O)Nc2ccc(F)cc2)C(c2ccccc2)C2=C(CC(C)(C)CC2=O)N1` (stereo unspecified): the growth in the experiment on DU-145 prostate is 95.2%; with K-562 leukemia, 56%; with MALME-3M melanoma, 89.8%; with MDA-MB-231 breast, 70%; in the experiment on RXF 393 renal it was 96.4%; in the experiment on SF-268 CNS, 82.6%. Moreover, the growth was 79.5% in the experiment with SF-539 CNS; 83.6% in the experiment on UACC-257 melanoma; 82.6% in the experiment on M14 melanoma; 77.8% in the experiment on HCT-15 colon; 96.3% with HT29 colon; 87.4% with SNB-19 CNS. Further, the growth with U251 CNS was 69.8%; in the experiment with PC-3 prostate, 54.6%; with SK-MEL-5 melanoma, 38.2%; in the experiment on UACC-62 melanoma, 55.6%; in the experiment with LOX IMVI melanoma it was 79%; in the experiment on SK-MEL-28 melanoma it was 68%.

For the molecule `O=C(/C=C/c1ccccc1)n1c(-c2ccccc2)nc2ccccc21`, the growth is 113% in the experiment on DU-145 prostate; 103% in the experiment with K-562 leukemia; 112% in the experiment with MALME-3M melanoma; 117% in the experiment on MDA-MB-231 breast; 102% with RXF 393 renal; 110% with SF-268 CNS. Besides, the growth was 95.3% in the experiment on SF-539 CNS; 92.4% in the experiment with UACC-257 melanoma; 104% in the experiment on M14 melanoma; 98.2% in the experiment on HCT-15 colon; 110% in the experiment with HT29 colon; 94.7% in the experiment with SNB-19 CNS. Moreover, the growth in the experiment with U251 CNS is 96.2%; in the experiment with PC-3 prostate it was 95.6%; in the experiment on SK-MEL-5 melanoma, 97.4%; in the experiment on UACC-62 melanoma it was 103%; in the experiment on LOX IMVI melanoma, 100%; with SK-MEL-28 melanoma it was 108%.
